The values below come from PubChem BioAssay AID1851 (National Center for Advancing Translational Sciences (NCATS), 2009).

Structures are written as SMILES. “And” between values parts separate entries of the source, which are not always exact repeats. Equal values may be shown once. The whole screen tested about 16,000 compounds, of which about 4,000 (25%) were called active. Another 26% or so got no clear call; they are omitted. Calls follow the shape of the dose curve; as a rule, active = well fitted curve in the direction sought with a large enough effect; inconclusive = small, poorly fitted or top-dose-only effect, or effect the other way; inactive = no such curve, though single readings can be large or run the other way. Only a sample is shown. The source holds several records for some structures; these can differ, active in one and inactive in another.
% is scaled to controls: 0 for no effect and ±100 for the full control effect.

The target of this assay is Cytochrome P450 2C9 (Homo sapiens) (UniProt P11712). Kind of assay: Cytochrome panel assay with activity outcomes. The note with it: recombinant CYP, pro-luciferin dealkylation, luminescence, p450-cyp2c9; series mostly up to 57.1 µM.
Sequence of Cytochrome P450 2C9 (Homo sapiens) (P11712 whole entry, looked up): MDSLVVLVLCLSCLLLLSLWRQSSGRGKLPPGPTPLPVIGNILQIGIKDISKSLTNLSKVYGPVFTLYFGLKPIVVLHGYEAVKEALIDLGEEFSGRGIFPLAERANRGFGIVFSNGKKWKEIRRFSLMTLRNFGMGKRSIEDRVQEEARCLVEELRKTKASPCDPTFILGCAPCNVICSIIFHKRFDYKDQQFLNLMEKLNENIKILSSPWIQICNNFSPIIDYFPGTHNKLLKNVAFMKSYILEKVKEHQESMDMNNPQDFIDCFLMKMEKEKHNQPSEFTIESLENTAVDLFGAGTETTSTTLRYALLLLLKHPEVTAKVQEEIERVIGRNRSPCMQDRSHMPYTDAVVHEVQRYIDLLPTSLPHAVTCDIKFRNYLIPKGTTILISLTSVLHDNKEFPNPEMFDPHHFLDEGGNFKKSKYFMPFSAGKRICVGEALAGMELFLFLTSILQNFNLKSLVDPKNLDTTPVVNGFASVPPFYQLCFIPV
For the molecule `C[C@@]12CCC(=O)C=C1CC[C@H]1[C@@H]2[C@@H](O)C[C@]2(C)[C@@H]1CC[C@@]2(O)C(=O)COC(=O)C1CCCC1`, the activity, negative = inhibition was -1.4% [at 11.4 µM] (inactive).

Usually AC50 stands for the concentration at which the activity in the assay is half-maximal. On to `COc1cccc(Nc2ncc3nc(-c4ccc(F)cc4)c(=O)n(C)c3n2)c1`, for which the AC50 result is “inactive”.

`COc1cccc(Cn2c(=O)c(-c3ccc(Cl)cc3)nc3cnc(N4CCNCC4)nc32)c1`: the AC50 is 12.6 µM (active).

In the case of `CN(C)C(=O)c1ccc(-c2cc(NCc3ccccc3)ncn2)cc1`, the activity, negative = inhibition was 6.12% [at 2.29 µM] (inactive).

With `CCc1ccc(NC(=O)c2cc(C(C)C)on2)cc1`, the AC50 result is “inactive”.

Consider `CCOC(=O)Cn1c(CN(Cc2ccccc2)Cc2ccccc2)nc2c1c(=O)[nH]c(=O)n2C`, for which the AC50 is 14.1 µM (active).

Consider `CCNc1ncc2nc(C)c(=O)n(C3CC3)c2n1`, for which the AC50 result is “inactive”.

Regarding `O=C(NCCc1c[nH]c2ccccc12)[C@H]1C[C@@H]1[C@H](NP(=O)(c1ccccc1)c1ccccc1)c1ccccc1`, the AC50 is 2 µM (active).

As to `C[C@@H](C(=O)Nc1ccc2ccccc2c1)[C@@H]1C[C@@]1(C)[C@@H](NS(=O)(=O)c1ccc(-c2ccccc2)cc1)c1ccccc1`, the AC50 result was “inactive”.

`Cc1cccc(NC(=O)CSc2nc(-c3ccccc3)c(C#N)c(=O)[nH]2)c1C`: the AC50 was 0.355 µM (active).

As for `c1ccc(-c2c3ccccc3nc3[nH]c4ccccc4c23)cc1`, the AC50 was 10 µM (active).

On to `Cc1ccc(S(=O)(=O)N(CC(=O)N2CCN(c3ccc(F)cc3)CC2)C2CCCCC2)cc1`, for which the AC50 was 3.55 µM (active).

As to `O=[N+]([O-])/C=C\c1cc2ccccc2[nH]1`, the activity, negative = inhibition was 11.3% [at 11.4 µM] (inactive).

With `O=c1[nH]c2cc([N+](=O)[O-])c([N+](=O)[O-])cc2[nH]c1=O`, the AC50 result was “inactive”.

Turning to `CCOc1nc(NC(C)C)nc(NC(C)C)n1`, the AC50 result was “inactive”.

For the molecule `Cn1cnc2c(NCc3ccccc3)nc(NCCO)nc21`, the AC50 result is “inactive”.

Consider `COCCn1c(=O)c(C)nc2cnc(N(C)C)nc21`, for which the AC50 result is “inactive”.

On to `C=CCn1c(SCc2ccc3c(c2)OCO3)nc2scc(-c3ccco3)c2c1=O`, for which the AC50 entry is “inactive”.

With `CSc1nsc(SCc2ccc(Cl)cc2)n1`, the AC50 is 0.355 µM (active).

`Cc1sc(=NC(=O)c2ccco2)n(C)c1-c1ccccc1`: the AC50 is 1.12 µM (active).

As to `CC(C)(Oc1ccc(CCNC(=O)c2ccc(Cl)cc2)cc1)C(=O)O`, the AC50 entry is “inactive”.

With `COCC(=O)N1CCC[C@@]2(CCN(Cc3ccccc3OC)C2)C1`, the AC50 entry is “inactive”.

With `CCCNC(=O)OC[C@@H]1O[C@H](CCO/N=C(\C)CCN2CCc3nc(CC)c(CC)cc3C2)C=C[C@@H]1Oc1ccc(OC)cc1`, the activity, negative = inhibition is -21.2% [at 11.4 µM] (inactive).

As to `C/C(CCN1CCc2nc(-c3ccccc3)c(-c3ccccc3)cc2C1)=N\O[C@@H](C)c1cn([C@H](CO)Cc2ccccc2)nn1`, the activity, negative = inhibition is -23.3% [at 11.4 µM] (inactive).

Consider `c1cnc(N2CCN(Cc3ccc4c(c3)OCO4)CC2)nc1`, for which the AC50 result is “inactive”.

Take `COC(=O)[C@@]1(Cc2ccc(F)cc2)[C@H]2c3cc(C(=O)N4CCCC4)n(CCCNc4ncc(C(F)(F)F)cc4Cl)c3C[C@H]2CN1C(=O)c1ccccc1`: the AC50 is 3.16 µM (active).

Take `COc1cccc(OC)c1C(=O)NC(=S)N1CCN(c2ccc(C(F)(F)F)cc2[N+](=O)[O-])CC1`: the AC50 was 0.355 µM (active).

Regarding `NCCCCCC(=O)O`, the AC50 result was “inactive”.

Turning to `COCCN1C(=O)C(=O)/C(=C(/O)c2cccc(OC)c2)C1c1ccco1` (stereo not given), the AC50 result was “inactive”.

For `O=C(Nc1cccc(F)c1)N1CCC2(CCNCC2)CC1`, the AC50 result is “inactive”.

Regarding `COCCNc1nc(-c2ccccc2C)nc2ccccc12`, the activity, negative = inhibition is -5.55% [at 2.29 µM] (inactive).

For the molecule `CCOc1ccc(/C(O)=C2/C(=O)C(=O)N(CCOCCO)C2c2cccnc2)cc1` (stereo not given), the AC50 result is “inactive”.

For the molecule `Cc1ccc(C(=O)Nc2c(C#N)c(C)c(C)n2Cc2ccccc2)cc1`, the AC50 was 3.55 µM (active).

Take `CN(C)Cc1c[nH]c2nc[nH]c(=O)c12`: the activity, negative = inhibition is 4.29% [at 11.4 µM] (inactive).

On to `Cn1c(-c2sccc2OCc2ccccc2)n[nH]c1=S`, for which the AC50 is 11.2 µM (active).

As to `CN(C)CCNc1nc2c(c(=O)n(C)c(=O)n2C)n1C`, the activity, negative = inhibition was 4.45% [at 11.4 µM] (inactive).

For the molecule `Cc1nnc(SCC2=C(C(=O)O)N3C(=O)[C@@H](NC(=O)Cn4cnnn4)[C@@H]3SC2)s1`, the AC50 result is “inactive”.

For `O=C(O)[C@@H]1CCCN1Cc1cc2ccccc2c2ccccc12`, the activity, negative = inhibition is -0.145% [at 11.4 µM] (inactive).

Consider `N[C@H](CCCP(=O)(O)O)C(=O)O`, for which the AC50 entry was “inactive”.

As to `CCOC(=O)c1c(C)nc2c(c1-c1ccc(OC)cc1)C(=O)CC(C)(C)C2`, the AC50 was 15.8 µM (active).

Take `O=C(OCCN1CCCCC1)c1c[nH]c2ccccc12`: the AC50 result is “inactive and 2 µM (active)”.

`N[C@@H](Cc1[nH]nc2ccccc12)C(=O)O`: the activity, negative = inhibition was 7.77% [at 11.4 µM] (inactive).

For `CCCNC(=O)OC[C@H]1O[C@@H](CCO/N=C\[C@@H](NS(=O)(=O)c2ccc(C)cc2)[C@H](C)/C=C\CC(=O)OC)C=C[C@@H]1Oc1ccc(OC)cc1`, the AC50 is 3.98 µM (active).

`CCOc1ccc(N=C2NC(=O)C(CC(=O)O)S2)cc1` (stereo not given): the AC50 result was “inactive”.

With `COc1ccccc1NC(=O)CCN1C(=O)C2CC=C(Cl)CC2C1=O` (stereo not given), the AC50 entry is “inactive”.

For the molecule `COC(=O)[C@@]1(Cc2ccc(F)cc2)[C@H]2c3cc(C(=O)N4CCCC4)n(Cc4ccc(C)c(F)c4F)c3C[C@H]2CN1C(=O)c1ccccc1`, the AC50 is 10 µM (active).

As for `O=C(c1ccco1)N1CCN(C(=O)c2nn3cccnc3c2Cl)CC1`, the AC50 result is “inactive”.

Take `CC/C(O)=C(\C#N)c1nnc2n1CCCCC2`: the AC50 entry is “inactive”.

Turning to `COCC(=O)N1CCC2(CC1)CCN(C(=O)Nc1ccc(OC)cc1)CC2`, the AC50 result is “inactive”.

Regarding `CSc1ccc(CNc2ccc(Cl)cc2)cc1`, the AC50 was 6.31 µM (active).

As for `COc1cccc(NC(=O)CSc2nc3c(c(-c4ccco4)c2C#N)CCCC3)c1`, the AC50 entry was “inactive”.

On to `O=C1[C@@H]2[C@H]3[C@H](O)[C@H](O)C/C(=N/OC[C@@H](O)COCc4ccco4)[C@@H]3CC[C@H]2C(=O)N1c1ccc(F)cc1F`, for which the activity, negative = inhibition is -0.354% [at 11.4 µM] (inactive).

Turning to `c1ccn(-c2ccc(N3CCOCC3)cc2)c1`, the AC50 result was “inactive”.

With `COc1ccccc1CNc1ncnc2ccc(-c3ccccc3OC)cc12`, the AC50 is 0.794 µM (active).

For the molecule `CC1=C(C(=O)Nc2cccnc2)C(c2cccnc2)n2nc(-c3cccs3)nc2N1` (stereo not given), the AC50 is 8.91 µM (active).

For `COC(=O)N1CCC2(CCCN(C(=O)Nc3cccc(F)c3)C2)CC1`, the AC50 entry was “inactive”.

As to `COc1ccccc1CCn1c(=O)c(-c2cn(C)c3ccccc23)nc2cncnc21`, the AC50 was 0.316 µM (active).

For `CC(C)NNC(=O)c1ccncc1`, the AC50 entry was “inactive”.

As to `CC/C(=N/Nc1ccccc1)c1cnnc(SC)n1`, the AC50 is 0.891 µM (active).

In the case of `COc1ccccc1-c1nc(NCc2cnc(C)cn2)c2ccccc2n1`, the activity, negative = inhibition was 16.4% [at 2.29 µM] (inactive).
